Experimental data as given in PubChem BioAssay (NCI).
About 83,000 compounds went through this panel and 20% of them were active in at least one assay; those are over-represented in the sample as a whole.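 Cells were grown in 96-well plates and exposed to the test compound at a single concentration for 48 hours; results are reported as percent growth, with values below 10 considered active.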 Active and inactive are the calls of the source.

tested on: HL-60(TB) leukemia; test: NCI-60 one-dose screen, 48 h (100 = growth as untreated, 0 = no growth, -100 = all killed); conditions: 10 µM unless noted

SMILES | growth
COc1cc(/C=C2\CCC/C(=C\c3ccc(OCC4CO4)c(OC)c3)C2=O)ccc1OCC1CO1 (stereo unspecified) | -3.96% (active)
CCN(CC)CC(=O)Nc1cccc(C(=O)OC(C)C)c1 | 93% (inactive)
COc1ccc(NC(=O)Nc2ccccc2CNc2nc(Nc3ccc(OCCN4CCCC4)cc3)ncc2Cl)cc1 | -43.7% (active)
CN1C(=O)/C(=C\c2c(Cl)cccc2Cl)c2ccccc21 | 80.9% (inactive)
Nc1nc2c(c(-c3nc(N)nc4c3CCc3ccccc3-4)n1)CCc1ccccc1-2 | 105% (inactive)
COc1cc(C2NC(c3cc(OC)c(OC)c(OC)c3)C(C#N)(C#N)C2(C#N)C#N)cc(OC)c1OC (stereo unspecified) | 89.3% (inactive)
COc1ccc(-c2csc(-c3cc(Cl)cc(Cl)c3Cl)n2)cc1 | 93.6% (inactive)
CCCCNc1ccc2c3c1cccc3c(=O)n1c3ccccc3nc21 | 63.4% (inactive)
Cc1ccc(Nc2nc(N)nc(N)c2N=O)cc1Cl | 67.9% (inactive)
CC(=O)Nc1ccc(C(=O)COc2ccc(/C=C3\CCc4ccccc4C3=O)cc2)cc1 | 102% (inactive)
Cc1ccc(C(=O)c2ccc(CC(=O)N=Nc3c(O)[nH]c4ccc(OC(F)(F)F)cc34)n2C)cc1 | 94.6% (inactive)
COc1ccc(/C=C/C(C)=N/OCC(=O)O)cc1 | 89.1% (inactive)
COc1cccc(-c2cc(-c3cc4ccccc4oc3=O)nc(N)n2)c1 | 101% (inactive)
O=C1c2ccccc2C(=O)c2c1cc1c(c2[N+](=O)[O-])OCO1 | 7.66% (active)
CCN(CC)CCCNC(=O)c1c2c(n3ccccc13)C(=O)c1ncccc1C2=O | -33.8% (active)
CCOc1cccc(/C=N\Nc2nc(=O)cc(C(=O)OC)s2)c1O | 72.8% (inactive)
CN1CCN(c2ccc3nc(-c4ccc5nc(-c6ccc(C(F)(F)F)cc6)[nH]c5c4)[nH]c3c2)CC1 | 23.9% (inactive)
COc1ccc(COC(=O)CC(C)C)cc1 | 99.7% (inactive)
CN1CCCN(C(c2ccccc2)c2ccc(Br)cc2)CC1 (stereo unspecified) | 110% (inactive)
Nc1ccc(C2c3ccccc3Oc3ccccc32)cc1 | 115% (inactive)
NS(=O)(=O)c1ccc(Nc2nc(O)c(/C=C3\C=Nc4ccccc43)s2)cc1 | 95.4% (inactive)
CC(C)OC(=O)NNC(=O)c1ccncc1 | 85.2% (inactive)
CC(=O)Oc1cc2cnc3c4cc(OC(C)=O)c(OC(C)=O)cc4ccc3c2cc1OC(C)=O | -2.79% (active)
O=C(CSc1nnc(-c2ccc(Cl)cc2)o1)Nc1ccc(C(=O)/C=C/c2ccccc2)cc1 | 97.1% (inactive)
CCOC(=O)N/N=C\C(C)=N\NC(=O)OCC | 92.9% (inactive)
CN1C(=O)[C@H]2c3c1cccc3[C@@]13NC(=O)O[C@H]1[C@H](CCC3(C)C)C2(C)C | 97.9% (inactive)
